In ChEMBL document CHEMBL3988442, “University of Dundee, Small-Polar-MMV Screening Library” (2021):
About 1,000 (1.4%) of roughly 69,000 compounds showed an effect of 50% or more. Only a selection was taken, and strong results are over-represented in it overall.

Tested on: Leishmania donovani
Experiment: Leishmania intramacrophage assay
Type: functional, organism-based
Parameters: scale not given: in the data most compounds retested in dose-response had high values

SMILES	Percent Effect (30.3 µM, […]) [%]	Percent Effect (30 µM, 30.03 µM) [%]
Cn1ccnc1SCCNC1CCN(c2nc3ccccc3s2)CC1	43.39	
c1ccc(OCCNCc2cccs2)nc1	46.82	
Cc1cc2nc(C(C)C)cc(N3CCC(N(C)C)C3)n2n1 (configuration not stated)	15.59	
CCc1nc2c(NCC3COc4c(cccc4OC)C3)ncnc2o1 (configuration not stated)	45.88	
CCc1nc2n(n1)CCCC2NC(=O)Nc1cc(OC)ccc1C (configuration not stated)	6.976	
COc1ccccc1C1(CNc2snc(Cl)c2C#N)CCCC1	7.398	
Fc1cccc(Nc2nc(N3CCCC3)nc3c2CNCC3)c1	99.78	
Cc1ncccc1Oc1cncc(C2CCCN2Cc2cncn2C)n1 (configuration not stated)	19.44	
Cc1nc2c(c(NCC(O)C(F)(F)F)n1)CCNCC2 (configuration not stated)	-15.94	
COc1ncccc1C(=O)N1CCC(c2nc3c(C)cccc3[nH]2)CC1	-25.37	
Cc1nc(CN2CCc3ncnc(-c4ccncc4)c3CC2)cs1.O=C(O)C(F)(F)F.O=C(O)C(F)(F)F	3.502	
O=C(NCCOc1ccc2c(c1)OCO2)C1CC(=O)N(CC2CC2)C1 (configuration not stated)		11.04
NCCc1n[nH]c(=O)n1-c1cccc(Cl)c1Cl	4.495	
CC(C)CN(Cc1ccsc1)C(=O)CCCn1cncn1	40.23	
COC(=O)C(C)N1CCCc2cc(OC)ccc2C1 (configuration not stated)	8.236	
CCCS(=O)(=O)CC(=O)N1CCN(CC2CC2)c2ccccc21	3.775	
COc1cc(C#N)ccc1OC12CCCN(CC1)C2 (configuration not stated)	20.92	
Cc1cnc(C)c(N2CCCC(CO)(Cc3cccc(Cl)c3)C2)n1 (configuration not stated)	-33.57	
Cc1ccccc1CC1(CO)CCCN(c2ncnc3sccc23)C1 (configuration not stated)	67.14	
Nc1nnc(CCCNC(=O)c2ccc(C3CCCNC3)cc2)s1 (configuration not stated)	51.22	
CCSCC(C)NCc1ccccc1-n1ccnc1 (configuration not stated)	-5.681	
COc1cccc(CNC(=O)c2cc(C)nc(N3CCCC3)n2)c1	4.164	
CC(=O)c1ccc(C(=O)N2CCCCC2c2nc[nH]n2)cc1 (configuration not stated)	66.49	
Cc1ccoc1C(=O)NCCS(=O)(=O)N1CCSCC1	62.05	
C/N=C1\c2cc3cc(OC)ccc3n2CCN1C.Cl	10.14	
O=C(O)C(F)(F)F.O=C(c1cocn1)N1C[C@H]2CCC[C@@]2(COc2ccccn2)C1	20.04	
Cc1nc(COC(=O)c2cccc3c2OCCO3)no1	59.03	
